The text below walks through data of PMC5700166.

Positions count from the first letter of the chain named.

What all share (assay): protein-binding microarray (PBM); PBM: ~300 nM protein, 6 mM HEPES pH 7.8, 80 mM KCl, 0.5 mM EDTA, 0.5 mM EGTA, 6% glycerol, 35 ng/ul poly-dIdC, 1% milk, 1 h, room temperature; Ap Aiptasia and Nv Nematostella (sea anemones) / Co Capsaspora / Aq Amphimedon (sponge) / Dm Drosophila / Hu human; RHD is the Rel homology domain; high values mean tight binding
Conditions in all cases: dsDNA, one strand shown

For assay [1], the target named is T1, GST-Ap-NF-kB RHD (Exaiptasia pallida (Aiptasia), UniProt A0A913YAJ5 2-422).
T1 sequence: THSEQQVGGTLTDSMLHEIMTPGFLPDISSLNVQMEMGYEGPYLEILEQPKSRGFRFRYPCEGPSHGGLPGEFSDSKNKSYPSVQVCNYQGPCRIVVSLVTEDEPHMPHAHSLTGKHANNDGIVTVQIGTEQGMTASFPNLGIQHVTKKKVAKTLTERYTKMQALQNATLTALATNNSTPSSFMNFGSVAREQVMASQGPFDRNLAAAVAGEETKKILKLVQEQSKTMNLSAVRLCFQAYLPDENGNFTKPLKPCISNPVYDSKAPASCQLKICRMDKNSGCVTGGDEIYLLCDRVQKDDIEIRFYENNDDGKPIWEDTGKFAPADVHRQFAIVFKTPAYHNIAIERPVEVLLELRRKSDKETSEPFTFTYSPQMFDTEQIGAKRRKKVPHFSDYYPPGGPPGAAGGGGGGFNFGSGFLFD

The target of assay [2] is T2, GST-Nv-NF-kB (Cys allele) (Nematostella vectensis, UniProt E5G601 2-411).
T2 sequence: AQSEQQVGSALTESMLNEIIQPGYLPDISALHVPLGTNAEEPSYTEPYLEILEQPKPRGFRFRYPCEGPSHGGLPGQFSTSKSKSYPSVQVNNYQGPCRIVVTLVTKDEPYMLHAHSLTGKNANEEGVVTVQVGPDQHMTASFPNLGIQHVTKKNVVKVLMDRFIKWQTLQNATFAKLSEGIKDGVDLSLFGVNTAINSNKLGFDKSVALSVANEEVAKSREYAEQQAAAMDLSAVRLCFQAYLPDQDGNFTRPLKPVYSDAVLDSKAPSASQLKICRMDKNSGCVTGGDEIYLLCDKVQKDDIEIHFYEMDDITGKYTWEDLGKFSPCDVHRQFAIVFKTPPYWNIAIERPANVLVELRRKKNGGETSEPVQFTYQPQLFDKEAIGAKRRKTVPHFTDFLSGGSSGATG

Assay [3] has as its target T3, GST-Nv-NF-kB (Ser allele) (Nematostella vectensis, UniProt A7UNT2 2-411).
T3 sequence: T2 sequence with Q21R, C66S, S207N, E215Q, V217A, E225K, A268E, D399E

Assay [4] addresses T4, GST-Co-NF-kB (Capsaspora owczarzaki, UniProt F1ARL5 200-546).
T4 sequence: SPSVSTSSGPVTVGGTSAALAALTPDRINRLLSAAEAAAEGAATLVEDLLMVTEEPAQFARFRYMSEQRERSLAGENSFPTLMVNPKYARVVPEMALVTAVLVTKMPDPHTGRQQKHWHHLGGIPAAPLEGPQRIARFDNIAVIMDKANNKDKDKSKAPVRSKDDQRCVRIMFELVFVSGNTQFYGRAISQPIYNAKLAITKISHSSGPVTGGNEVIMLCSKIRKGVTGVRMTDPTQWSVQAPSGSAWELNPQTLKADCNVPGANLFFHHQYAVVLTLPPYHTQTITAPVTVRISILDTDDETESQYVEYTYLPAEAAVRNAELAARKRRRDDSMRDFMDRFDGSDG

Assay [5] has as its target T5, GST-Dm-Relish (Drosophila melanogaster, UniProt Q94527 99-473).
T5 sequence: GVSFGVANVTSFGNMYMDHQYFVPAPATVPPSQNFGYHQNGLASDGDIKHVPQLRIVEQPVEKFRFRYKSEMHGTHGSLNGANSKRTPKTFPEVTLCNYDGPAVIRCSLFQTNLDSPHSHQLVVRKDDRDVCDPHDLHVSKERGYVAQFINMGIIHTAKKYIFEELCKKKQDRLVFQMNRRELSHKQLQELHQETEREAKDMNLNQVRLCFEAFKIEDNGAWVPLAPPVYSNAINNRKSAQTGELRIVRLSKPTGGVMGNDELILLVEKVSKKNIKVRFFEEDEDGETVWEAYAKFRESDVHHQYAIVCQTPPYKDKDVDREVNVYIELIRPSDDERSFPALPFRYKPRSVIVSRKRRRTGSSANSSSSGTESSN

Assay [6] has as its target T6, GST-Aq-NF-kB (Amphimedon queenslandica, UniProt A9Y5G7 2-389).
T6 sequence: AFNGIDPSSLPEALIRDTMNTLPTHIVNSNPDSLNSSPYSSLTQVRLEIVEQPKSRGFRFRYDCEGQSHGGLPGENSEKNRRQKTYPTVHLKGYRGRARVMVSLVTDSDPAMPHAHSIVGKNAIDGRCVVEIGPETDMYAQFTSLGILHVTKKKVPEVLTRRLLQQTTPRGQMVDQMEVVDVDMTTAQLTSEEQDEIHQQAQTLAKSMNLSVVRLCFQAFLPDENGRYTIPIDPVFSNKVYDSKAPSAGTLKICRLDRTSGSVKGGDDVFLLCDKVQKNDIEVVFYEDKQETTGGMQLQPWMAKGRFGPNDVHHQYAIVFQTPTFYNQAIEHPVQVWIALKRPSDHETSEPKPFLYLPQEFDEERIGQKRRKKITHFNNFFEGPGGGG

For the sequence “CCGATTAACATCAATCCCCCCCATGATGTTAATCGGGTCTTGATTCGCTTGACGCTGCTG”, the binding signal amounted to 7.7 z-score in assay [1]; 5.57 z-score in assay [2]; 4.56 z-score in assay [3]; 6.68 z-score in assay [4]; 5.46 z-score in assay [5]; 4.81 z-score in assay [6].

Turning to “CCGATTAACATCAATTTATCCCCTGATGTTAATCGGGTCTTGATTCGCTTGACGCTGCTG”, the binding signal in assay [1] was 5.26 z-score; in assay [2], 5.83 z-score; in assay [3], 7.39 z-score; in assay [4], 7.11 z-score; in assay [5] it was 3.35 z-score; in assay [6], 3.84 z-score.

Consider “CCGATTAACATCAAGCCCCCCCATGATGTTAATCGGGTCTTGATTCGCTTGACGCTGCTG”, for which the binding signal turned out to be 4.83 z-score in assay [1]; 3.07 z-score in assay [2]; 3.1 z-score in assay [3]; 3.51 z-score in assay [4]; 3.97 z-score in assay [5]; 3.85 z-score in assay [6].

On to “CCGATTAACATCAGGAAAGTACCTGATGTTAATCGGGTCTTGATTCGCTTGACGCTGCTG”, for which the binding signal came out at 3.4 z-score in assay [1]; 5.99 z-score in assay [2]; 8.2 z-score in assay [3]; 8.08 z-score in assay [5]; 6.27 z-score in assay [6].

On to “CCGATTAACATCAAAAAACTACCTGATGTTAATCGGGTCTTGATTCGCTTGACGCTGCTG”, for which the binding signal was found to be 2.29 z-score in assay [1]; 3 z-score in assay [2]; 7.62 z-score in assay [3]; 6.2 z-score in assay [5]; 3.57 z-score in assay [6].

With “CCGATTAACATCAGAAATCCCAATGATGTTAATCGGGTCTTGATTCGCTTGACGCTGCTG”, the binding signal stood at 2.44 z-score in assay [1]; 2.13 z-score in assay [2]; 1.82 z-score in assay [3]; 1.84 z-score in assay [4]; 5.13 z-score in assay [5]; 2.14 z-score in assay [6].

On to “CCGATTAACATCAAAAAATTACCTGATGTTAATCGGGTCTTGATTCGCTTGACGCTGCTG”, for which the binding signal in assay [1] was 2.19 z-score; in assay [2] it was 4.07 z-score; in assay [3] it was 6.92 z-score; in assay [5] it was 6.23 z-score; in assay [6], 3.3 z-score.

As to “CCGATTAACATCACTCCCTAAAATGATGTTAATCGGGTCTTGATTCGCTTGACGCTGCTG”, the binding signal in assay [1] is 1.35 z-score; in assay [2] it was 2.35 z-score; in assay [4], 1.22 z-score; in assay [6], 3.48 z-score.

For “CCGATTAACATCAGTACGGGAAATGATGTTAATCGGGTCTTGATTCGCTTGACGCTGCTG”, the binding signal in assay [1] came out at 1.79 z-score; in assay [2], 3.11 z-score; in assay [4], 2.65 z-score; in assay [6] it was 2.81 z-score.

Regarding “CCGATTAACATCAACCTTTCCCCTGATGTTAATCGGGTCTTGATTCGCTTGACGCTGCTG”, the binding signal in assay [1] was 5.33 z-score; in assay [2], 6.21 z-score; in assay [3], 7.66 z-score; in assay [4], 6.19 z-score; in assay [5], 1.62 z-score; in assay [6] it was 4.44 z-score.

Consider “CCGATTAACATCATGGTGGGAAATGATGTTAATCGGGTCTTGATTCGCTTGACGCTGCTG”, for which the binding signal stood at 1.25 z-score in assay [1], 2.69 z-score in assay [2], 2.94 z-score in assay [4] and 1.9 z-score in assay [6].

With “CCGATTAACATCACTTTCCCCCCTGATGTTAATCGGGTCTTGATTCGCTTGACGCTGCTG”, the binding signal in assay [1] turned out to be 5.84 z-score; in assay [2] it was 5.86 z-score; in assay [3] it was 7.31 z-score; in assay [4], 9.03 z-score; in assay [5], 4.29 z-score; in assay [6], 5.34 z-score.

“CCGATTAACATCAGGGACGGAAATGATGTTAATCGGGTCTTGATTCGCTTGACGCTGCTG”: the binding signal was 2.7 z-score in assay [1], 3.44 z-score in assay [2], 2.07 z-score in assay [4] and 2.84 z-score in assay [6].
